Assay results from PubChem BioAssay (NCI).
Compounds without any hit were thinned out: in the full panel of roughly 79,000, 15% have a hit. A number with no mark means an inactive call. Activity calls are given as the source filed them. Cut-off read from the data, not from the text of the source: active = growth inhibition above about 70%; inactive = the rest.

Tests used:
[1] = NCI Yeast Anticancer Drug Screen. Data for the rad50 strain (AID 155);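 note: 0% = growth of vehicle-only cultures of the same strain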; conditions: S. cerevisiae rad50 strain growth inhibition, stronger effect = higher value
Method in brief: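 A DNA repair-deficient yeast mutant serves as the test organism; compound-induced growth inhibition is calculated against vehicle-treated cells.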

[2] = NCI Yeast Anticancer Drug Screen. Data for the mec2-1 strain (AID 157); conditions: S. cerevisiae mec2-1 strain, stronger effect = higher value
Method in brief: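 Mutant yeast (mec2-1) grown with compound; growth inhibition relative to vehicle control reported.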

[3] = NCI Yeast Anticancer Drug Screen. Data for the sgs1 mgt1 strain (AID 161);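 note: 0% = growth of cultures given vehicle only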; conditions: S. cerevisiae sgs1 mgt1 strain, stronger effect = higher value
Method in brief: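 Yeast cells carrying a defined DNA-repair defect were exposed to test compounds. Growth inhibition was measured relative to vehicle-treated controls.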

[4] = NCI Yeast Anticancer Drug Screen. Data for the cln2 rad14 strain (AID 165);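 note: 0% = growth equal to vehicle treated cultures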; conditions: S. cerevisiae cln2 rad14 strain, stronger effect = higher value
Method in brief: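 Readout is yeast growth inhibition versus vehicle-treated controls, using a strain with cln2 and rad14 alterations exposed to compound.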

[5] = NCI Yeast Anticancer Drug Screen. Data for the bub3 strain (AID 167); conditions: S. cerevisiae bub3 mutant strain, stronger effect = higher value
Method in brief: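 Inhibition values come from growth of compound-treated mutant yeast normalised to vehicle-treated controls.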

[6] = NCI Yeast Anticancer Drug Screen. Data for the mlh1 rad18 strain (AID 175); conditions: S. cerevisiae mlh1 rad18 strain growth inhibition, stronger effect = higher value
Method in brief: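 Genetically defined yeast (DNA repair-deficient) exposed to compounds; growth inhibition determined relative to vehicle.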

[7] = at 5.0 µM (retest, dose inferred, filed as 0.5)
[8] = at 50.0 µM (retest, dose inferred, filed as 5.0)

SMILES | growth inhibition [1, 7] | growth inhibition [1, 8] | growth inhibition ([1]; at 50.0 µM) | growth inhibition [2, 7] | growth inhibition [2, 8] | growth inhibition ([2]; at 50.0 µM) | growth inhibition [3, 7] | growth inhibition [3, 8] | growth inhibition ([3]; at 50.0 µM) | growth inhibition [4, 7] | growth inhibition [4, 8] | growth inhibition ([4]; at 50.0 µM) | growth inhibition [5, 7] | growth inhibition [5, 8] | growth inhibition ([5]; at 50.0 µM) | growth inhibition [6, 7] | growth inhibition [6, 8] | growth inhibition ([6]; at 50.0 µM)
CC(CN1CCOCC1)(CN1CCOCC1)[N+](=O)[O-] | 10% | 99% (active) | 99.6% (active) | 8% | 100% (active) | 99.8% (active) | 4% | 100% (active) | 99.7% (active) | 3% | 99% (active) | 99.3% (active) | 14% | 99% (active) | 99.8% (active) | 13% | 99% (active) | 99.5% (active)
CN(C)C(=S)/N=c1\sn(C)/c(=N\C(=S)N(C)C)n1C | -30% | -14% | -0.5% | -11% | -11% | -5.9% | 5% | 7% | -5.6% | – | – | – | -13% | -17% | 0.6% | -7% | -8% | 19.8%
c1ccc2c3[nH]c(c2c1)=Nc1ccc(cc1)-c1nc2ccc(cc2o1)N=c1[nH]c(c2ccccc12)=Nc1ccc2nc(oc2c1)-c1ccc(cc1)N=3 | 28% | 94% (active) | 78.2% (active) | 18% | 93% (active) | 84.8% (active) | 30% | 94% (active) | 82.7% (active) | 17% | 81% (active) | 84% (active) | 31% | 95% (active) | 77% (active) | 50% | 93% (active) | 88.6% (active)
COC(=O)c1ccc2c(c1)CC1(C2)Cc2ccccc2C1=O (stereo not drawn) | 14% | 88% (active) | 68% | -20% | 92% (active) | 77% (active) | -4% | 84% (active) | 83.5% (active) | -37% | 64% | 57.5% | – | – | – | -17% | 94% (active) | 79.5% (active)
Clc1cc(Cl)c2cc3cccc[n+]3cc2c1Cl | 0% | 19% | 90.2% (active) | -11% | 33% | 93.5% (active) | 2% | -18% | 79.2% (active) | 4% | 31% | 54.2% | – | – | – | -14% | 55% | 96.1% (active)
N#Cc1c2c(c(N=[N+]=[N-])n3c1nc1ccccc13)CCCC2 | 47% | 95% (active) | 87.2% (active) | 36% | 98% (active) | 92.3% (active) | 45% | 99% (active) | 91.5% (active) | – | – | – | 43% | 95% (active) | 90.9% (active) | 50% | 98% (active) | 89.7% (active)
CNC1C(O)C(NC)C2OC3(O)C(=O)CC(C)OC3OC2C1O (stereo not drawn) | -7% | 6% | 84.1% (active) | 1% | -19% | 89.8% (active) | -7% | -1% | 9.05% | 17% | 23% | 83.7% (active) | -1% | -9% | 86.3% (active) | -27% | -30% | 86.7% (active)
CN(C)c1ccc(C2(Cl)c3ccccc3N(Cc3ccccc3)c3ccccc32)cc1 | 99% (active) | 94% (active) | 96.5% (active) | 99% (active) | 95% (active) | 97.2% (active) | 99% (active) | 95% (active) | 96% (active) | 99% (active) | 93% (active) | 93.2% (active) | 99% (active) | 94% (active) | 96.4% (active) | 99% (active) | 94% (active) | 96.3% (active)
O=c1c(Cl)nsnc1Cl | 100% (active) | 100% (active) | 99.6% (active) | 100% (active) | 100% (active) | 99.7% (active) | 100% (active) | 100% (active) | 99.6% (active) | 99% (active) | 100% (active) | 98% (active) | – | – | – | 99% (active) | 100% (active) | 99.4% (active)
Nc1cccc2c1C(=O)c1cccc(Cl)c1C2=O | 31% | 83% (active) | 87.7% (active) | 3% | 16% | 11.8% | 0% | 14% | 21.1% | 1% | 2% | -82% | 5% | 21% | 58% | 11% | 30% | 50.3%
CCC(C)NCCNc1cc(OC)cc2cccnc12 (stereo not drawn) | 10% | 13% | 42.9% | 1% | 0% | 27% | 7% | 10% | 21% | 16% | -5% | -26.6% | – | – | – | 10% | 33% | 51.1%
Oc1cccc2c(Br)ccnc12 | -5% | 100% (active) | 87% (active) | -21% | 99% (active) | 92% (active) | -33% | 99% (active) | 85% (active) | -5% | 99% (active) | 87.8% (active) | -29% | 99% (active) | 87.2% (active) | 15% | 99% (active) | 81.8% (active)
N#Cc1ccccc1[N+](=O)[O-] | 16% | 95% (active) | 67.5% | 1% | 58% | 20.4% | 3% | 63% | 59.8% | – | – | – | -3% | 54% | 61.4% | 4% | 93% (active) | 79.5% (active)
